# Measurements reported in the supplement of paper PMC10849652.
# The full data set covers some 7,900 targets. This sample favours those with a hit. About 0.6% of all pairs of compound and target were hits. Unmarked numbers belong to inactive results.
# Key:
# Experiment in all cases: log2 fold change, soluble protein after heating vs DMSO (PISA); higher = thermal stabilisation; K562 cells, 10 uM, 30 min; active = over 0.2 and 3.5 SD of the protein, either way, in both replicates (recomputed)
# [1] = compound: CC[C@@H]1C(=O)N(C)c2cnc(Nc3ccc(C(=O)NC4CCN(C)CC4)cc3OC)nc2N1C1CCCC1
# How it was run: (§1)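 K562 cells at 2×10^6 cells/mL were treated with 10 μM compound for 30 min. Aliquots were heated for 3 min across 48°C-58°C, pooled, and extracted in PBS with 0.5% NP-40 at 4°C; soluble protein was the supernatant after 21,000xg for 90 min. Soluble protein was quantified by TMTpro 16plex LC-MS/MS with channel sums equalised, and reported as log2 fold change in thermal stability against DMSO controls, with values from duplicates.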
# volasertib = compound: CC[C@@H]1C(=O)N(C)c2cnc(Nc3ccc(C(=O)N[C@H]4CC[C@H](N5CCN(CC6CC6)CC5)CC4)cc3OC)nc2N1C(C)C [volasertib]
# How it was run: as §1
# [2] = compound: CC[C@H](C)N1C=C(C2=C(C=C(C=C21)C3=CN=C(C=C3)N4CCNCC4)C(=O)NCC5=C(C=C(NC5=O)C)C)C
# How it was run: as §1
# epoxomicin = compound: CC[C@H](C)[C@@H](C(=O)N[C@@H]([C@@H](C)O)C(=O)N[C@@H](CC(C)C)C(=O)[C@]1(CO1)C)NC(=O)[C@H]([C@@H](C)CC)N(C)C(=O)C [epoxomicin]
# How it was run: as §1
# [3] = compound: CCn1c(C(=O)N(C2CC2)C2CC2)cc2c3c(ncn3C)c(Nc3cc(C)n(C)n3)nc21
# How it was run: as §1
# [4] = compound: CCn1cc(-c2ccnc3[nH]c(-c4cccc(CN(C)C)c4)cc23)c(-c2ccc(NC(=O)N(C)C)cc2)n1
# How it was run: as §1
# [5] = compound: CN(C)CC(=O)Nc1ccc2[nH]c(=O)c3ccccc3c2c1
# How it was run: as §1
# rosiglitazone = compound: CN(CCOC1=CC=C(C=C1)C[C@H]2C(=O)NC(=O)S2)C3=CC=CC=N3 (racemic) [rosiglitazone]
# How it was run: as §1
# [6] = compound: CN1C2=C(C3=C1C(=O)N(N=C3)CC4=CC(=CC=C4)N)SC(=C2)S(=O)C
# How it was run: as §1
# [7] = compound: CN1CCC(CNc2ccc3ncc(-c4cccc(OC(F)(F)F)c4)n3n2)CC1
# How it was run: as §1
# saracatinib = compound: CN1CCN(CCOc2cc(OC3CCOCC3)c3c(Nc4c(Cl)ccc5c4OCO5)ncnc3c2)CC1 [saracatinib]
# How it was run: as §1
# sotrastaurin = compound: CN1CCN(c2nc(C3=C(c4c[nH]c5ccccc45)C(=O)NC3=O)c3ccccc3n2)CC1 [sotrastaurin]
# How it was run: as §1
# alvocidib = compound: CN1CC[C@H](c2c(O)cc(O)c3c(=O)cc(-c4ccccc4Cl)oc23)[C@H](O)C1 [alvocidib]
# How it was run: as §1
# Tubastatin A = compound: CN1CCc2c(c3ccccc3n2Cc2ccc(C(=O)NO)cc2)C1 [Tubastatin A]
# How it was run: as §1
# [8] = compound: CNC(=O)C1=CC=CC=C1NC2=NC(=NC=C2Cl)NC3=C(C=C(C=C3)N4CCOCC4)OC
# How it was run: as §1
# defactinib = compound: CNC(=O)c1ccc(Nc2ncc(C(F)(F)F)c(NCc3nccnc3N(C)S(C)(=O)=O)n2)cc1 [defactinib]
# How it was run: as §1
# rucaparib = compound: CNCc1ccc(-c2[nH]c3cc(F)cc4c3c2CCNC4=O)cc1 [rucaparib]
# How it was run: as §1
# [9] = compound: CNc1nc(-c2ccc3c(N)n[nH]c3c2)cc(N2C[C@@H](C(=O)NC3CCCCC3)CC[C@H]2C)n1
# How it was run: as §1
# encorafenib = compound: COC(=O)N[C@@H](C)CNc1nccc(-c2cn(C(C)C)nc2-c2cc(Cl)cc(NS(C)(=O)=O)c2F)n1 [encorafenib]
# How it was run: as §1
# [10] = compound: COC(=O)[C@H](CCSC)NC(=O)C1=C(C=C(C=C1)NC[C@H](CS)N)C2=CC=CC=C2
# How it was run: as §1
# UniProt Q6VY07, sequence (Q6VY07 whole entry, looked up): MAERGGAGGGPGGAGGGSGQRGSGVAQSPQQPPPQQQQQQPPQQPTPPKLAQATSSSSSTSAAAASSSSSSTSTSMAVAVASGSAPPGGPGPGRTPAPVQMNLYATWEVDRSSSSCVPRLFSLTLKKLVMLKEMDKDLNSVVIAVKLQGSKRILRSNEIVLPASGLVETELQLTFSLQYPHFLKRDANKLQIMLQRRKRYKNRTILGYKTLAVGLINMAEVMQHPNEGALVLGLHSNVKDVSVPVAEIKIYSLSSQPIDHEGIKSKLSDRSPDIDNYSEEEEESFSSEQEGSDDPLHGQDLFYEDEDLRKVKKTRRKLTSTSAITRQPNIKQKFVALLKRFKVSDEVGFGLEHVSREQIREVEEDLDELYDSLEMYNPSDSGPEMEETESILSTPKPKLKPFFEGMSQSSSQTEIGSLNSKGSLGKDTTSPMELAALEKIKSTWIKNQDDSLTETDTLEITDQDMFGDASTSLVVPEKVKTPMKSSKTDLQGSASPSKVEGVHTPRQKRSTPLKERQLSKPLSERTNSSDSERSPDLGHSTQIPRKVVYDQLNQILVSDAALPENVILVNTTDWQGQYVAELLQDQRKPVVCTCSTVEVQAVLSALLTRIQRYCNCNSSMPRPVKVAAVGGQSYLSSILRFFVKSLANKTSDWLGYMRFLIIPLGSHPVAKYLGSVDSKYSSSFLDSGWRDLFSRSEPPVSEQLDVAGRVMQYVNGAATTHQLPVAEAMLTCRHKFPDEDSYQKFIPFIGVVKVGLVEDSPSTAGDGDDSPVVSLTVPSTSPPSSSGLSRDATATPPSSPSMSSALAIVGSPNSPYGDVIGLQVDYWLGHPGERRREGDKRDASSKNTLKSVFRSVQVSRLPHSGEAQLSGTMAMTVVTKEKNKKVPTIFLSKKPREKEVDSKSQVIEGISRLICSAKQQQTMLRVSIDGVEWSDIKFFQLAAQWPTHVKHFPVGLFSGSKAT
# UniProt P57740, sequence (P57740 whole entry, looked up): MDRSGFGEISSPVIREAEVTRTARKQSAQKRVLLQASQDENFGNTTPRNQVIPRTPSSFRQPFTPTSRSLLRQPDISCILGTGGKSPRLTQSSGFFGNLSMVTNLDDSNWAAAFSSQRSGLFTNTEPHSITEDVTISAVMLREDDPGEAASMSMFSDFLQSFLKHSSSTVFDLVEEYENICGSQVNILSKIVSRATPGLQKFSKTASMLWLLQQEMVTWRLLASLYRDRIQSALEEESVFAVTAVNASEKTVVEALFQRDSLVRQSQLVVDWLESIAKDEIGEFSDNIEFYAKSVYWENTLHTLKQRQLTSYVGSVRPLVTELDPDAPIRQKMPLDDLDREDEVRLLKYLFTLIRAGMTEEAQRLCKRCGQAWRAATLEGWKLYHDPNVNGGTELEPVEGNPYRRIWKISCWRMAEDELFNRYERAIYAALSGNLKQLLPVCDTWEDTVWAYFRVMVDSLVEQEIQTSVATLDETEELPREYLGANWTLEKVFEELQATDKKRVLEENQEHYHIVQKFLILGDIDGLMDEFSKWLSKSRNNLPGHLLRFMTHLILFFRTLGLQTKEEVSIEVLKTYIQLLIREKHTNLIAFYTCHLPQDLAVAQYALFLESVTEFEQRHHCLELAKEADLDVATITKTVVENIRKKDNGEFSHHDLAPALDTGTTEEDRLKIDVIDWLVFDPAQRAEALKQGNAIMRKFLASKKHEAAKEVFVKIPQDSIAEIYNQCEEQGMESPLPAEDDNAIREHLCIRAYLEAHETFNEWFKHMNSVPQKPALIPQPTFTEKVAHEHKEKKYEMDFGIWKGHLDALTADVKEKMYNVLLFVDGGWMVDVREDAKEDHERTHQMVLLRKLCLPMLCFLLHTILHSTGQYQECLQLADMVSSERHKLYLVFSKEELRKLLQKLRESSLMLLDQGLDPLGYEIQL
# UniProt O95747, sequence (O95747 whole entry, looked up): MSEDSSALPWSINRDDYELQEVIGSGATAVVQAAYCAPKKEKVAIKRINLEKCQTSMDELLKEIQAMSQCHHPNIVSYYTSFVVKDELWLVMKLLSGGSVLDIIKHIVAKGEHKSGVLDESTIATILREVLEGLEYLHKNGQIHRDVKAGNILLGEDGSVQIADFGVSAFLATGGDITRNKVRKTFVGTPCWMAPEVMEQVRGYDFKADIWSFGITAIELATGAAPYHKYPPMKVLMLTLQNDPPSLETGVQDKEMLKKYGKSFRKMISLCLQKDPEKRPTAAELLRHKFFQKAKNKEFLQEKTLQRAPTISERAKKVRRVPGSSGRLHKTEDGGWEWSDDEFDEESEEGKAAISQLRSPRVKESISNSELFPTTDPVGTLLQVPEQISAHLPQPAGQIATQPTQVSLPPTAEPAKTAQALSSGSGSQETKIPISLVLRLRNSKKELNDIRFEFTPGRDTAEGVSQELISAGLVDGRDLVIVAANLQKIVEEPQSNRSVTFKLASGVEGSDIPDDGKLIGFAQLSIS
# UniProt P52948, sequence (P52948 whole entry, looked up): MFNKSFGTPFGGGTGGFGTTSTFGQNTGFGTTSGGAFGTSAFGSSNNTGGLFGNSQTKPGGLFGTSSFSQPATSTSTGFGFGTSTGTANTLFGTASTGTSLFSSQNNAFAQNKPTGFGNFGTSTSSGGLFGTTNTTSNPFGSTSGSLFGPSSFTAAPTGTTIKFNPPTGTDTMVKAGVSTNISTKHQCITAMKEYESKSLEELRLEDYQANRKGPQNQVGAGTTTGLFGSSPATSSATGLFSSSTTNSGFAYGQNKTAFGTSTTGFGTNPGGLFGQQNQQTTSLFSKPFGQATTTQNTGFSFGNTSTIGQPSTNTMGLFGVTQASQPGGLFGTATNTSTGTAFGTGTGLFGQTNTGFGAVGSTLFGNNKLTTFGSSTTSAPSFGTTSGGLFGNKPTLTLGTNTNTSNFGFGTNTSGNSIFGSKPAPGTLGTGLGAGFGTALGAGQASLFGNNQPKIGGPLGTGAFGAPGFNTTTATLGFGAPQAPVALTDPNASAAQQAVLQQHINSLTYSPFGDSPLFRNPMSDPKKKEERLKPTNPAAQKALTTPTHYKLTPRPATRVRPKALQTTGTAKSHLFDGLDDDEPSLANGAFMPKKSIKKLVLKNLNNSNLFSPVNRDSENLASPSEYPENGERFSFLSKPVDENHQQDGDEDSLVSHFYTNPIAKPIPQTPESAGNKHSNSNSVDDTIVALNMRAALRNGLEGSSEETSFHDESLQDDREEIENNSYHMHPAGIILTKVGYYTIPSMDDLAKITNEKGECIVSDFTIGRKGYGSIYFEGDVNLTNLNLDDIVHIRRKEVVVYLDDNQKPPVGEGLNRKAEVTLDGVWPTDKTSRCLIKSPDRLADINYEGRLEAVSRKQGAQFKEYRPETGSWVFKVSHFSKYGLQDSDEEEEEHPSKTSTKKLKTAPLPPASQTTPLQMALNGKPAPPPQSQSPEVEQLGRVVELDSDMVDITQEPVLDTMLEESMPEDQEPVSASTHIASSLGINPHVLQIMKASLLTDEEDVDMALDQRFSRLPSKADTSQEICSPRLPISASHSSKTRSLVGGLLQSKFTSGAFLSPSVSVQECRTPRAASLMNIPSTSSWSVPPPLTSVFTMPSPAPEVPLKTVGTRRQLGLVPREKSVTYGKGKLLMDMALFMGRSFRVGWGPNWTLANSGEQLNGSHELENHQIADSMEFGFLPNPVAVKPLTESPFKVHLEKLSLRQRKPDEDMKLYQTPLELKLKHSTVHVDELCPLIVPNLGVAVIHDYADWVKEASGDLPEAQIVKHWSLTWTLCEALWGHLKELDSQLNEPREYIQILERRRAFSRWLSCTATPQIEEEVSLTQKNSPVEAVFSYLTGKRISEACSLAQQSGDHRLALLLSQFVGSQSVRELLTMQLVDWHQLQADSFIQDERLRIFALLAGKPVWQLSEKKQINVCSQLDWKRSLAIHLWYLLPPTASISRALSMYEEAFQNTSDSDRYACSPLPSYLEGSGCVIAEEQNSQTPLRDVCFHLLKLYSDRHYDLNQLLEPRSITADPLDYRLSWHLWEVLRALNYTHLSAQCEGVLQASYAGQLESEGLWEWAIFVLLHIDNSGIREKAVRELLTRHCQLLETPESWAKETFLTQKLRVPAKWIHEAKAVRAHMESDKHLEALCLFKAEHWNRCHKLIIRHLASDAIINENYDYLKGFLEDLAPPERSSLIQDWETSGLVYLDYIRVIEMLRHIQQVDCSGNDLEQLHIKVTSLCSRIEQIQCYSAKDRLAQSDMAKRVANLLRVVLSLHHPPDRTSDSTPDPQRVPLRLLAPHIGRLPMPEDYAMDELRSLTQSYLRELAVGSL
# UniProt Q96DE0, sequence (Q96DE0 whole entry, looked up): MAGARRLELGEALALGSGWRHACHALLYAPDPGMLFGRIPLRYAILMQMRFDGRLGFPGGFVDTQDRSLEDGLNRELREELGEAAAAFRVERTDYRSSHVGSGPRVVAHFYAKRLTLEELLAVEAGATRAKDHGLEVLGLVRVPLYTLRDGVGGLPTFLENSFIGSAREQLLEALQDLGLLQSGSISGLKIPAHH
Target,log2 fold change [1],log2 fold change (volasertib),log2 fold change [2],log2 fold change (epoxomicin),log2 fold change [3],log2 fold change [4],log2 fold change [5],log2 fold change (rosiglitazone),log2 fold change [6],log2 fold change [7],log2 fold change (saracatinib),log2 fold change (sotrastaurin),log2 fold change (alvocidib),log2 fold change (Tubastatin A),log2 fold change [8],log2 fold change (defactinib),log2 fold change (rucaparib),log2 fold change [9],log2 fold change (encorafenib),log2 fold change [10]
MRPS6 (UniProt P82932),-0.015,-0.045,0.03,-0.012,-0.06,-0.067,0.09,0.072,-0.021,0.027,-0.197,-0.058,-0.036,0.011,-0.003,-0.023,0.056,0.092,0.016,-0.126
MON2 isoform 5 (UniProt Q7Z3U7),-0.125,-0.377 (active),0.06,0.023,0,-0.028,0.031,0.062,-0.064,-0.158,-0.089,-0.001,-0.056,-0.005,0.02,-0.011,0.01,0.044,0.026,-0.025
NUDT16 (UniProt Q96DE0),0.038,0.033,-0.059,0.009,-0.019,-0.073,-0.011,-0.048,-0.069,-0.035,0.063,-0.031,-0.075,0.009,-0.057,-0.024,0.009,-0.004,-0.017,-0.05
OXSR1 (UniProt O95747),-0.122,-0.274 (active),0.049,0.03,-0.018,-0.077,0.043,0.053,0.008,-0.24 (active),-0.048,0.004,-0.094,0.038,-0.061,-0.093,0.001,0.033,0.042,-0.051
NNT (UniProt Q13423),0,0.013,0.036,0.023,-0.018,-0.073,0.015,0.042,-0.097,-0.008,0.005,0,-0.024,-0.01,0.017,-0.009,-0.053,-0.036,-0.001,-0.014
PACS1 (UniProt Q6VY07),0,-0.03,0.208,-0.045,-0.025,-0.006,0.006,0.039,0.029,0.014,-0.018,-0.043,0.002,0.038,-0.076,-0.045,0.022,0.037,-0.01,-0.018
NUP160 (UniProt Q12769),-0.109,-0.62 (active),0.005,-0.049,-0.01,0.04,0.007,0.03,-0.033,0.014,0.155,-0.141,-0.078,0,0.004,-0.11,0.019,-0.018,0.038,0.003
NUP107 (UniProt P57740),0.038,-0.182,0.106,-0.053,-0.069,0.169,-0.048,0.057,0.053,0.628 (active),-0.017,-0.103,-0.056,0.067,0.023,-0.081,0.041,0.02,0.111,0
NUP98 (UniProt P52948),-0.12,-0.276 (active),0.084,-0.012,-0.027,-0.018,0.039,0.068,0.033,-0.038,-0.019,-0.072,-0.063,0.041,0.018,-0.12,0.063,-0.037,0.039,-0.053
